# From the supplement of paper PMC9135407
# “And” between values parts separate entries of the source, which are not always exact repeats. Identical values can stand only once. The campaign covered roughly 5,800 compounds. About 620 (11%) showed activity. This is one part of a sample in which actives are shown more often than they occur. Values without a mark were called inactive.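 Rule for the calls: active = score above a cut-off or among the top three wells of a plate; in these data no inactive exceeds 0.85.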
# Tested on: primary human hepatic stellate cells (donor 1)
# Assay: scaled lipid accumulation score (0 = DMSO-like, 1 = nortriptyline-like); higher = stronger HSC inactivation (lipid re-accumulation), active = hit call of the paper
# Details: 48 h
# Description: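 Primary lipid accumulation screen in primary human hepatic stellate cell myofibroblasts (donor 1, passage 8) in 384-well plates. 100 nL of library compound was pin-transferred into 30 µL medium in duplicate, and cells were treated for 48 h. The 'Scaled' score combines distance from plate baseline, toxicity and reproducibility penalties, and is normalised to nortriptyline (positive) and DMSO (negative) controls on each plate. A hit is defined as scaled >0.85 or among the top 3 wells per plate.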
# [1] = library stock concentration: 400 uM
# [2] = library stock concentration: 2 mM
# [3] = library stock concentration: 10 mM
# [4] = library stock concentration: 3.33 mM
# [5] = library stock concentration: 80 uM
# [6] = library stock concentration: 1 mM
compound,measurement,setting,value
CC(=O)Nc1ccc([C@H](C)C(=O)Nc2ncc(C(C)C)s2)cc1,scaled lipid accumulation score,[1],≤ -0.005
same,scaled lipid accumulation score,[2],0.175
same,scaled lipid accumulation score,[3],0.348
Cc1ccc(-n2nc(C(C)(C)C)cc2NC(=O)Nc2ccc(OCCN3CCOCC3)c3ccccc23)cc1 [BIRB 796 (Doramapimod)],scaled lipid accumulation score,[4],0.017
same,scaled lipid accumulation score,[3],≤ 0
Cc1ccc(-n2nc(C(C)(C)C)cc2NC(=O)Nc2ccc(OCCN3CCOCC3)c3ccccc23)cc1,scaled lipid accumulation score,[5],≤ -0.009
same,scaled lipid accumulation score,[1],≤ -0.009
same,scaled lipid accumulation score,[2],0.044
same,scaled lipid accumulation score,[3],≤ -0.009
CC(C)(C)c1cc(NC(=O)Nc2ccc(-c3cn4c(n3)sc3cc(OCCN5CCOCC5)ccc34)cc2)no1 [Quizartinib  (AC220) (10 mM)],scaled lipid accumulation score,[3],1.7 (active)
CC(C)(C)c1cc(NC(=O)Nc2ccc(-c3cn4c(n3)sc3cc(OCCN5CCOCC5)ccc34)cc2)no1 [Quizartinib  (AC220) (2 mM)],scaled lipid accumulation score,[2],1.02 (active)
O=C(Cc1ccc(-c2ccc(OCCN3CCOCC3)cc2)cn1)NCc1ccccc1,scaled lipid accumulation score,[5],0.076
same,scaled lipid accumulation score,[1],0.268
same,scaled lipid accumulation score,[2],0.077
same,scaled lipid accumulation score,[4],0.093
same,scaled lipid accumulation score,[3],0.076 and 0.499
CC(C)(C)c1cc(NC(=O)Nc2ccc(-c3cn4c(n3)sc3cc(OCCN5CCOCC5)ccc34)cc2)no1 [Quizartinib (AC220)] [listing 1 of 2 here],scaled lipid accumulation score,[3],1.15 (active)
CC(C)(C)c1cc(NC(=O)Nc2ccc(-c3cn4c(n3)sc3cc(OCCN5CCOCC5)ccc34)cc2)no1 [Quizartinib (AC220)] [listing 2 of 2 here],scaled lipid accumulation score,[4],0.288
CC(C)(C)c1cc(NC(=O)Nc2ccc(-c3cn4c(n3)sc3cc(OCCN5CCOCC5)ccc34)cc2)no1,scaled lipid accumulation score,[5],≤ 0
same,scaled lipid accumulation score,[1],≤ 0
same,scaled lipid accumulation score,[2],0.142
same,scaled lipid accumulation score,[3],0.292
CC(C)(C)c1cc(NC(=O)Nc2ccc(-c3cn4c(n3)sc3cc(OCCN5CCOCC5)ccc34)cc2)no1 [Quizartinib  (AC220) (0.4 mM)],scaled lipid accumulation score,[1],≤ -0.005
"C=C1CCC(O)C/C1=C\C=C1\CCCC2(C)C1CCC2C(C)CCC(O)C(C)(C)O (centres undefined) [24,25-Dihydroxyvitamin D3]",scaled lipid accumulation score,[6],0.016
O=C(O)CCC/C=C\C[C@H]1C(=O)C[C@@H](O)[C@@H]1/C=C/[C@@H](O)COc1ccccc1 [16-phenoxy tetranor Prostaglandin E2],scaled lipid accumulation score,[6],≤ 0
CCCCCCCCCCCCCCCCCCCCCCCC(=O)NCCS(=O)(=O)O [N-Lignoceroyl Taurine],scaled lipid accumulation score,[6],0.009
CCCCCC(O)C=CC1C(O)CC(O)C1CC=CCCCC(=O)O (stereo not drawn) [8-epi-Prostaglandin F2a],scaled lipid accumulation score,[6],≤ -0.021
O=C(Cc1ccccc1)Nc1nc2ccc(Cl)cc2c2nc(-c3ccco3)nn12,scaled lipid accumulation score,[3],0.596
CC(C)NC[C@@H](C(=O)N1CCN(c2ncnc3c2[C@H](C)C[C@H]3O)CC1)c1ccc(Cl)cc1 [listing 1 of 2 here],scaled lipid accumulation score,[3],0.881 (active)
CC(C)NC[C@@H](C(=O)N1CCN(c2ncnc3c2[C@H](C)C[C@H]3O)CC1)c1ccc(Cl)cc1 [listing 2 of 2 here],scaled lipid accumulation score,[5],≤ -0.016
same,scaled lipid accumulation score,[1],≤ -0.016
same,scaled lipid accumulation score,[2],0.083
same,scaled lipid accumulation score,[4],0.174
same,scaled lipid accumulation score,[3],0.257
"CCCCCCCC/C=C\CCCCCCCC(=O)OCC(CO)OC(=O)CCCCCCC/C=C\CCCCCCCC (centres undefined) [1,2-Dioleoyl-glycerol (18:1)]",scaled lipid accumulation score,[6],0.004
COc1cc(N2CCC(C(N)=O)CC2)ccc1Nc1nc(N)c(Cl)c(Nc2ccccc2S(=O)(=O)C(C)C)n1,scaled lipid accumulation score,[5],≤ 0
same,scaled lipid accumulation score,[1],≤ 0
same,scaled lipid accumulation score,[2],0.025
same,scaled lipid accumulation score,[3],0.537
O=C(O)CCCCCCC1C(=O)NC(=O)N1CCC(O)C1CCCCC1 (centres undefined),scaled lipid accumulation score,[6],≤ 0
COc1cc(OC)c(C(=O)CCCCN2CCC3(CC2)NC(=O)NC3=O)cc1NS(=O)(=O)c1ccc(C(F)(F)F)cc1.Cl,scaled lipid accumulation score,[3],0.941 (active)
O=C(O)CN(CC(=O)O)Cc1cc2c(cc1O)Oc1cc(O)c(CN(CC(=O)O)CC(=O)O)cc1C21OC(=O)c2ccccc21 [Calcein],scaled lipid accumulation score,[3],0.169
COc1ccc2c(c1)c(CC(=O)Oc1ccc(-c3cc(=S)ss3)cc1)c(C)n2C(=O)c1ccc(Cl)cc1,scaled lipid accumulation score,[6],≤ 0
COC(=O)[C@H](Cc1ccccc1)NC(=O)/C=C/c1ccc(O)cc1,scaled lipid accumulation score,[6],0.011
C[C@H](NC(=O)CCc1nc2ccccc2c(=O)[nH]1)c1ccccc1,scaled lipid accumulation score,[4],≤ -0.009
same,scaled lipid accumulation score,[3],≤ 0
"CCCCCC#CCC#CCC#CCCCCCCC(=O)O [8,11,14-Eicosatriynoic Acid]",scaled lipid accumulation score,[6],≤ 0
CC(C)C[C@H](NC(=O)[C@@H](COC(C)(C)C)NC(=O)[C@H](Cc1ccc(O)cc1)NC(=O)[C@H](CO)NC(=O)[C@H](Cc1c[nH]c2ccccc12)NC(=O)[C@H](Cc1cnc[nH]1)NC(=O)[C@@H]1CCC(=O)N1)C(=O)N[C@@H](CCCNC(=N)N)C(=O)N1CCC[C@H]1C(=O)NNC(N)=O,scaled lipid accumulation score,library stock concentration: 9.6 mM,0.046
CC(C)C[C@H](NC(=O)[C@@H](COC(C)(C)C)NC(=O)[C@H](Cc1ccc(O)cc1)NC(=O)[C@H](CO)NC(=O)[C@H](Cc1c[nH]c2ccccc12)NC(=O)[C@H](Cc1cnc[nH]1)NC(=O)[C@@H]1CCC(=O)N1)C(=O)N[C@@H](CCCNC(=N)N)C(=O)N1CCC[C@H]1C(=O)NNC(N)=O [Goserelin acetate],scaled lipid accumulation score,library stock concentration: 1.6 mM,≤ -0.006
